Source: PubChem BioAssay
Results filed as inconclusive are left out. For some assays here: Entries with a potency or affinity are not part of this list. Active and inactive are the calls of the source. Unless noted, the rule behind the calls is not given here.

Columns and labels:
[1] = target: ATP-dependent translocase ABCB1 (Homo sapiens) (UniProt P08183); test: MDR1 (ABCB1) efflux transporter inhibition, cell-based (AID 377; in the data active = fluorescence slope change above about 50%); conditions: MDR1-expressing cells, fluorescent substrate accumulation slope; stronger effect = higher value; concentration not given here
[2] = polyglutamine-triggered caspase-3 activation inhibitors, cell-based (AID 1583); conditions: polyglutamine-induced caspase-3 activation, cell assay; stronger effect = higher value;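 tested at 10 µM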
[3] = suppressors of polyQ aggregation in yeast, 75Q-TubU reporter (AID 1593); conditions: Yeast 75Q polyglutamine aggregation reporter
[4] = rescue of polyQ-huntingtin neuronal dysfunction in worms, whole organism, C. elegans mechanosensory neurons, N-terminal huntingtin (AID 1599); conditions: touch response, stronger effect = higher value
[5] = inhibitors of mitochondrial cytochrome c release, biochemical, purified mitochondria (AID 1603); conditions: stronger effect = lower value;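 note: mouse liver mitochondria challenged with calcium chloride; signal normalized to the plate average as 100%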
[6] = inhibitors of polyQ protein aggregation (AID 1604); conditions: polyglutamine-induced protein aggregation inhibition assay; stronger effect = higher value; tested at 2.5 µM
[7] = enhancers of glutamate uptake in motor neurons, MN-1 cell line (AID 1612); conditions: MN-1 motor neuron cells, stronger effect = higher value;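 note: tested at 1 µM final; 0% = mean of DMSO vehicle wells on each plate; positive means more glutamate uptake than control and negative means less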
[8] = reducers of polyQ inclusions in PC12 cells, cell-based, NGF-treated PC12, GFPQ80 (AID 1614); conditions: PC12 NGF-treated GFP-polyQ80 inclusion reduction;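 note: lower means fewer inclusions and 0 means no inclusions at all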
[9] = suppressors of polyglutamine aggregation in yeast, 75Q-TubH (AID 1616); conditions: S. cerevisiae 75Q-TubH polyglutamine aggregation suppression; stronger effect = higher value
[10] = hESC survival regulators, cell-based (AID 493140); conditions: human embryonic stem cell survival screen; stronger effect = higher value;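 note: cells exposed to compounds for four days before counting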
[11] = circadian clock period modulators, cell-based, LOPAC library, luminescence reporter (AID 2774); conditions: circadian reporter cells, at 7 µM, actives lie on both sides;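 note: values are relative to mean of DMSO wells on each plate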

Sequence of ATP-dependent translocase ABCB1 (Homo sapiens) (P08183 whole entry, looked up): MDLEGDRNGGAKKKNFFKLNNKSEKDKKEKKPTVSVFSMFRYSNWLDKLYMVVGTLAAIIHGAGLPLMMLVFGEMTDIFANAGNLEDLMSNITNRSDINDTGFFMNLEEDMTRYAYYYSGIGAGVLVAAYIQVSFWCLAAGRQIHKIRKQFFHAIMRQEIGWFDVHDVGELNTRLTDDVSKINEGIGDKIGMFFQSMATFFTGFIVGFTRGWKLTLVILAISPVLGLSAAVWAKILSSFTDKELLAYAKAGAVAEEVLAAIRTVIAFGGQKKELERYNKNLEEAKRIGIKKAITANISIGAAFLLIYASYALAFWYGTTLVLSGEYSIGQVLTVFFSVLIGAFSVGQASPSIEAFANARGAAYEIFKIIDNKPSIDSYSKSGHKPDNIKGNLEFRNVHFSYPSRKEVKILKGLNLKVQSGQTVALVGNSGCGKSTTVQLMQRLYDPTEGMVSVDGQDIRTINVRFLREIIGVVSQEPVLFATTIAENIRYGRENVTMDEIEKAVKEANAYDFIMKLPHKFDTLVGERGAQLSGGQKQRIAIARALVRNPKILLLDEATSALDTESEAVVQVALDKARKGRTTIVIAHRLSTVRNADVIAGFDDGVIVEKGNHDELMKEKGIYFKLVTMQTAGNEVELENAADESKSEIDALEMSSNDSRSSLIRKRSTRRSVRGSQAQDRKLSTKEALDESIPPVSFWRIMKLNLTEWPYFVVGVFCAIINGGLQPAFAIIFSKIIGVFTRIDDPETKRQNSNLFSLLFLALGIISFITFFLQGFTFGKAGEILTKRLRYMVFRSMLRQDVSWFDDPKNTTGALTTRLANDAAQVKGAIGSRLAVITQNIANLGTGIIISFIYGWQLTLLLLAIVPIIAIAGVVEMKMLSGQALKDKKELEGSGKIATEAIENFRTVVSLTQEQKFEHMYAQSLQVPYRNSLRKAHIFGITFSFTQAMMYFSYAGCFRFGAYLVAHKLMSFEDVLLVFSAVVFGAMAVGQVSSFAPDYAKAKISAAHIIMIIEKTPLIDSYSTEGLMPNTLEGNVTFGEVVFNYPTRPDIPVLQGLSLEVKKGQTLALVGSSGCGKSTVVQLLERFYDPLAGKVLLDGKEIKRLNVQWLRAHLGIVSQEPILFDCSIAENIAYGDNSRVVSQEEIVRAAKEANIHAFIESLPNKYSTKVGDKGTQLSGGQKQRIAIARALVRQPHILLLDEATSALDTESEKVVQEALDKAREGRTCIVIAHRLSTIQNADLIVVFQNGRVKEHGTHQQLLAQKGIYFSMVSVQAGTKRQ

Compound | fluorescence slope change [1] | inhibition [2] | score [3] | rescue above control [4] | cytochrome c release ratio [5] | inhibition of aggregation [6] | glutamate uptake change [7] | inclusion score [8] | aggregation suppression score [9] | survival [10] | period change [11]
COc1ccc(NS(=O)(=O)c2ccc(N)cc2)nn1 | -40.8% (inactive) | 24% | 1.56 | 12.3 | 0.95 | -3.03% | 8.78% | 2 | 1.18 |  | 
Cc1ccc(C(=O)c2ccc(CC(=O)O)n2C)cc1 | 69.6% (active) | 3.78% | 1.04 | -3.75 | 1.04 | 23.8% | 12.3% | 2 | 0.801 | 3.83 (inactive) | 
CCOC(=O)[C@H](CCc1ccccc1)N[C@@H](C)C(=O)N1CCC[C@H]1C(=O)O | 54.7% (active) | 21.1% | 1.21 | 6.04 | 1.13 | 72.2% | -6.34% | 2 | 1.1 |  | 
CCOc1ccc(Cc2nccc3cc(OCC)c(OCC)cc23)cc1OCC | 86.8% (active) | 34.8% | 1.54 | -2.91 | 1.13 | -10.6% | 33.7% | 2 | 1.07 | 5.17 (inactive) | 
CCO/C([O-])=N/c1c[n+](N2CCOCC2)no1 |  | -3.16% | 1.13 | 3.21 | 0.83 | 36.6% | 3.92% | 2 | 1.23 | 4.75 (inactive) | 0.065 h (inactive)
CC(C)(Sc1cc(C(C)(C)C)c(O)c(C(C)(C)C)c1)Sc1cc(C(C)(C)C)c(O)c(C(C)(C)C)c1 | 6.4% (inactive) | -32.2% | 0.29 | -10.5 | 0.46 | 23.1% | -0.51% | 2 | 0.634 | 7.33 (inactive) | 
O=C(O)CCC(=O)Nc1ccc(S(=O)(=O)Nc2nccs2)cc1 | 2.1% (inactive) | -5.43% | 1.2 | -4.64 | 0.78 | 100% | 14.7% | 2 | 1.1 | 6.17 (inactive) | 
NCC1CCC(C(=O)O)CC1 (stereo not given) | 64.7% (active) | -11.3% | 1.25 | 8.04 | 0.77 | 74.7% | 10.5% | 2 | 1.21 | 17.8 (inactive) | 
CN(C)CCC(c1ccccc1)c1ccccn1 (stereo not given) |  | 12.1% | 1.44 | -9.39 | 1 | -15.2% | 24.1% | 2 | 1.23 | 15 (inactive) | -0.08 h (inactive)
CCCCC1(COC(=O)CCC(=O)O)C(=O)N(c2ccccc2)N(c2ccccc2)C1=O | 4.7% (inactive) | 9.48% | 1.11 | 9.03 | 1.09 | 57.1% | -2.57% | 2 | 0.747 | 3.58 (inactive) | 
CCn1cc(C(=O)O)c(=O)c2cc(F)c(N3CCNC(C)C3)c(F)c21 (stereo not given) |  | -6.75% | 1.15 | 3.68 | 1.13 | 80.3% | -4.22% | 2 | 1.06 | 17.1 (inactive) | -0.015 h (inactive)
COc1ccc(CCN(C)CCCC(C#N)(c2ccc(OC)c(OC)c2)C(C)C)cc1OC (stereo not given) |  | 15.1% | 1.28 | 2.45 | 0.62 | 62.8% | 24.7% | 2 | 1.45 | 22.4 (inactive) | 0.12 h (inactive)
CCn1cc(C(=O)O)c(=O)c2cc(F)c(N3CCNCC3)nc21 | 3.6% (inactive) | -8.5% | 1.5 | 0.62 | 0.92 | -1.85% | -7.7% | 2 | 1.11 | 13.2 (inactive) | 
CN(C)CCOC(=O)C(c1ccccc1)C1(O)CCCC1 (stereo not given) |  | -1.25% | 1.17 | -1.73 | 0.87 | 90.7% | -0.32% | 2 | 1.32 | 12.5 (inactive) | 
Nc1ccc(S(N)(=O)=O)cc1 |  | -14.5% | 1.26 | 0.93 | 1.06 | 81.5% | -2.33% | 2 | 1.25 | 5.08 (inactive) | 
CCN(CC)CCOC(=O)C(Cc1cccc2ccccc12)CC1CCCO1 (stereo not given) | 91.9% (active) | -17.5% | 1.25 | 1.39 | 1.11 | 22.2% | -20.3% | 2 | 1.03 | 5.33 (inactive) | 
OC(CCN1CCCCC1)(c1ccccc1)c1ccccc1 | 18.2% (inactive) | 19.5% | 1.21 | 10.4 | 1.45 | 65% | -4.45% | 2 | 1.43 | 3.42 (inactive) | 
CCOC(=O)c1ccc(N)cc1 | 53.5% (active) | -9.37% | 1.06 | -11.4 | 0.65 | 53% | 13.1% | 1.5 | 1.18 | 3.58 (inactive) | 
CCCCOc1ccc(CC(=O)NO)cc1 | 103% (active) | -8.34% | 1.21 | -4.19 | 1.09 | 43.1% | 0.25% | 2 | 1.14 | 12.2 (inactive) | 
COc1cc(NS(=O)(=O)c2ccc(N)cc2)nc(OC)n1 |  | 1.07% | 1.14 | -2.33 | 0.86 | 67.5% | -20.2% | 2 | 1.32 | 3.33 (inactive) | 
CCN(CC)CCNC(=O)c1cc(Br)c(N)cc1OC | 8.5% (inactive) | 15.4% | 1.41 | 5.76 | 0.92 | 24.2% | -4.45% | 2 | 1.35 | 5.42 (inactive) | 
NCCCC[C@H](N[C@@H](CCc1ccccc1)C(=O)O)C(=O)N1CCC[C@H]1C(=O)O | 60.6% (active) | -0.18% | 0.98 | -7.67 | 1.03 | 45.6% | 1.96% | 2 | 0.836 | 16.8 (inactive) | 
